Source: the supplement of paper PMC6411743
± gives the standard deviation of the averaged measurements. Of roughly 5,400 targets only a part is listed; those with the largest changes were picked by preference.

Compound: Nc1nc2c(ncn2[C@@H]2O[C@H](COP(=O)(O)OP(=O)(O)OP(=O)(O)O)[C@@H](O)[C@H]2O)c(=O)[nH]1 [guanosine triphosphate]
Test: NP40-soluble protein abundance relative to vehicle (solubility fold change) (ratio); higher = more soluble protein in presence of GTP
Method in brief: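 Values are fold changes against the detergent-processed vehicle, based on vsn-normalised intensities. Jurkat crude lysate was treated at eight concentrations from 0.1 to 10 mM (10 min at room temperature, then 3 min at 37 °C), solubilised with 0.8% NP40 and benzonase, ultracentrifuged and analysed by TMT-labelled LC-MS/MS over three independent experiments.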

UniProt Q5K651, sequence (Q5K651 whole entry, one chain of several): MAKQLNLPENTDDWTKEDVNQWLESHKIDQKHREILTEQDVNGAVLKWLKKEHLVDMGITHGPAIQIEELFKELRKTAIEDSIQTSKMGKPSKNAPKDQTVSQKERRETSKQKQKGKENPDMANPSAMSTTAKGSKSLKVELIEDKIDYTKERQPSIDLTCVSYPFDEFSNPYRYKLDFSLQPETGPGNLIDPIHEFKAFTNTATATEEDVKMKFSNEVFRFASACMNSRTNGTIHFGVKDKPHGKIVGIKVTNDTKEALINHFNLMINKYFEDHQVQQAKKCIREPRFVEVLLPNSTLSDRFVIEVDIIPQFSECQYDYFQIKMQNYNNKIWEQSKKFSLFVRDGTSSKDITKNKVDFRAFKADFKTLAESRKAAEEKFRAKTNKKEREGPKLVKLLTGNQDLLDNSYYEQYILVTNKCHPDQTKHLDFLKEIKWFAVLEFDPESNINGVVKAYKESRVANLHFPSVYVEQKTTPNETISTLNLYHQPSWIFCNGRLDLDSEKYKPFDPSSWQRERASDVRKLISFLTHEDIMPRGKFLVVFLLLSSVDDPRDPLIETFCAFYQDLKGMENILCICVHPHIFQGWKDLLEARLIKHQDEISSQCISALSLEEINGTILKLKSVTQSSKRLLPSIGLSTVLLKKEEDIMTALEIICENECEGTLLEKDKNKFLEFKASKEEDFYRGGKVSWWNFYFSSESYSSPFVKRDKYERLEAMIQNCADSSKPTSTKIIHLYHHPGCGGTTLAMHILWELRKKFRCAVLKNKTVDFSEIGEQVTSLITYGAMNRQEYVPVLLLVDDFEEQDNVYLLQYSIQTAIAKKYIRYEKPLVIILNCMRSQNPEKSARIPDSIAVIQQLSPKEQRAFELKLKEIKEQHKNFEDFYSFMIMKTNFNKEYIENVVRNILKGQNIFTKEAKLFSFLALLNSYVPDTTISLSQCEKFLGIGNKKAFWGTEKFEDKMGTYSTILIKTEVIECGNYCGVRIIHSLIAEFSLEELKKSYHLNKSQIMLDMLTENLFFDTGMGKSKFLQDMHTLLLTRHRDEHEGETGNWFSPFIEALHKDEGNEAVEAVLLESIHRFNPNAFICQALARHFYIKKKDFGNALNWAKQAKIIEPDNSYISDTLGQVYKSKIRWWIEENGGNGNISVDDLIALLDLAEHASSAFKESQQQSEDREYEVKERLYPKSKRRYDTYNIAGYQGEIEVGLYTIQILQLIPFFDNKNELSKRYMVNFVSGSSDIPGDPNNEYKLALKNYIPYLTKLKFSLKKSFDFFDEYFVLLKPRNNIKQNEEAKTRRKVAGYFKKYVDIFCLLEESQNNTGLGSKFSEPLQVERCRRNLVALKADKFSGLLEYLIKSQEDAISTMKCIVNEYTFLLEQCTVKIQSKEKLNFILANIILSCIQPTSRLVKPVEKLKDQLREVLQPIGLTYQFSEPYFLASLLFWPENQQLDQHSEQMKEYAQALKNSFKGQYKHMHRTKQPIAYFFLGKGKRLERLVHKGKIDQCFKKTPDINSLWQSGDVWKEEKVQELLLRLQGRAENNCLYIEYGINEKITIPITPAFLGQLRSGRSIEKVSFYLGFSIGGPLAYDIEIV
UniProt Q8IZ83, sequence (Q8IZ83 whole entry): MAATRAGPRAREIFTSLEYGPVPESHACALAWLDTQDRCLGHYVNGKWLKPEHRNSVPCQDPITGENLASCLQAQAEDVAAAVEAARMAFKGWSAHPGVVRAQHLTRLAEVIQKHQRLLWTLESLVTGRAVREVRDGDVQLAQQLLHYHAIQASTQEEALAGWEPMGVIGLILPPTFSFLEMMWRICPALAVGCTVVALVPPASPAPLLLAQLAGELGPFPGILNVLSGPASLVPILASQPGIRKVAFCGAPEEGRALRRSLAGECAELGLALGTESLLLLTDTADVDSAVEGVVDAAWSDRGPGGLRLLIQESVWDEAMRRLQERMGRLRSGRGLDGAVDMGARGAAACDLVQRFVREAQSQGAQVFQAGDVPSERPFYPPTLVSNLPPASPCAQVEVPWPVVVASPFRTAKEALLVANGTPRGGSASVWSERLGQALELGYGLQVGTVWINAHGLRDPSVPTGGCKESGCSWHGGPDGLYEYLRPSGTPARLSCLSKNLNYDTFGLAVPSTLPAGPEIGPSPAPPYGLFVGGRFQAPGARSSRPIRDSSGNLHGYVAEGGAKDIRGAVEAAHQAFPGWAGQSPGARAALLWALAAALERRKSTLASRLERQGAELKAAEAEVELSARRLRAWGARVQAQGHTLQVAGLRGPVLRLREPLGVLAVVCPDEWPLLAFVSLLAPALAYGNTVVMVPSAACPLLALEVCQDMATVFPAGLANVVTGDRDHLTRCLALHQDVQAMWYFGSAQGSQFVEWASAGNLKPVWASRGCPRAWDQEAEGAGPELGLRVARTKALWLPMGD
UniProt Q86U90, sequence (Q86U90 whole entry): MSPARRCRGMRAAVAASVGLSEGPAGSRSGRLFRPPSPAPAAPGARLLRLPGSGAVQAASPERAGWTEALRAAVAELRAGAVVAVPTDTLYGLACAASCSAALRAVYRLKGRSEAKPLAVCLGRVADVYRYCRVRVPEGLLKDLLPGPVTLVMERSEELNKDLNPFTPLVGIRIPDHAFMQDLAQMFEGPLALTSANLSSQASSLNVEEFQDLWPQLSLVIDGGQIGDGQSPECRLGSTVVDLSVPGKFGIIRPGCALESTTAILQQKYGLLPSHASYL
UniProt Q14676, sequence (Q14676 whole entry): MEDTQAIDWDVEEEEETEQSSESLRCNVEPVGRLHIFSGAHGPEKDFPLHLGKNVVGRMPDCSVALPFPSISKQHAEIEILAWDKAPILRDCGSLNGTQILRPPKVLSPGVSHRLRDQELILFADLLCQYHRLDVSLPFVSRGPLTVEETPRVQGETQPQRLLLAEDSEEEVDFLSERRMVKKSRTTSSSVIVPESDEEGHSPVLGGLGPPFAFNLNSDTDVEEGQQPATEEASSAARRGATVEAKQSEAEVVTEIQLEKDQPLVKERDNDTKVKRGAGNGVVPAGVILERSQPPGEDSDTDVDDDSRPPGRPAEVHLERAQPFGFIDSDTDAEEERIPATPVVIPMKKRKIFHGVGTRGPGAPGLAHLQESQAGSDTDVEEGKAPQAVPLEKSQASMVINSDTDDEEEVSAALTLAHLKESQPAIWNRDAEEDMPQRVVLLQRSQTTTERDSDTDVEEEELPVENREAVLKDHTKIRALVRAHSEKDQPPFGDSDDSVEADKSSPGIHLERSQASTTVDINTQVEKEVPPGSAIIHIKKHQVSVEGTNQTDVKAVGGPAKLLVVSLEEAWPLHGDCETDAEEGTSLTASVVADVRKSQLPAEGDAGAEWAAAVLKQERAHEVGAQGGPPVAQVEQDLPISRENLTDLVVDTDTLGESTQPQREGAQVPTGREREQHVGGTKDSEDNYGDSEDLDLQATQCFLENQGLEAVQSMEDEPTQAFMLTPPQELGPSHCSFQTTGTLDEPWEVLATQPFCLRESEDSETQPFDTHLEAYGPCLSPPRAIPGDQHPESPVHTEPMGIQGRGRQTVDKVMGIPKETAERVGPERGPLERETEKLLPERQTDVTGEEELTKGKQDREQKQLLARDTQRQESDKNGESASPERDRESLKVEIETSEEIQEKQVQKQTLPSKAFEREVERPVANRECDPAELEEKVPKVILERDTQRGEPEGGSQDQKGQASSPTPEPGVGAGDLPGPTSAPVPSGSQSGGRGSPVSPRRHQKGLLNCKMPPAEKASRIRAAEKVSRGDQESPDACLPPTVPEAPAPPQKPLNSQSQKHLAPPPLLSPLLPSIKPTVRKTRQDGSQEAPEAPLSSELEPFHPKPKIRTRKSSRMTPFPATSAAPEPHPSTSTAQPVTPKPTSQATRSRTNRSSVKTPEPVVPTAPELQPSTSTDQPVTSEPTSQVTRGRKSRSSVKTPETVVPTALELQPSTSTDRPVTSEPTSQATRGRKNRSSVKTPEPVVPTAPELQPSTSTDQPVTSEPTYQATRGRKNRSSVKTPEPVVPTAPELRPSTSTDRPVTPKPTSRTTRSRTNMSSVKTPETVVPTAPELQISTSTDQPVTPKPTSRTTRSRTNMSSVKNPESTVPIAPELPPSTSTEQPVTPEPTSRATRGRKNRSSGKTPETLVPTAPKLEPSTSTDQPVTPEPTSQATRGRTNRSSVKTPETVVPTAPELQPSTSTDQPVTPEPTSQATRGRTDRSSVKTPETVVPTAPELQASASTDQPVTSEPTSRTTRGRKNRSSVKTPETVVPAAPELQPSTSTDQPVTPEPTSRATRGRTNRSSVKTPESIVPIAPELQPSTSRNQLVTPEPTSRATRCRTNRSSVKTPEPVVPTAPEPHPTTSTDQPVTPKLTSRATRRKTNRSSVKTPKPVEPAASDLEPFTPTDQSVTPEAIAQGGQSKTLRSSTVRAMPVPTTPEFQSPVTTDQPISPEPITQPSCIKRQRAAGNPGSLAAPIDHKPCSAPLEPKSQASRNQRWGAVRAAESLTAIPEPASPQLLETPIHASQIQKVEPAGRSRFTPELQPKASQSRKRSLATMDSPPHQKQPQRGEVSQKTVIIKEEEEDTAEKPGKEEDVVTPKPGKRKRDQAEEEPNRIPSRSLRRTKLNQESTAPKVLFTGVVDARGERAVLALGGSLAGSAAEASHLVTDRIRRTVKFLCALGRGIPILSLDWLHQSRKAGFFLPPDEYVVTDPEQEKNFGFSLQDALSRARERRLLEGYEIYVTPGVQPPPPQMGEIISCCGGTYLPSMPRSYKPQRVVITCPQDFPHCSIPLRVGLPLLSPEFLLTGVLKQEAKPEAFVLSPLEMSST
UniProt Q68D91, sequence (Q68D91 whole entry): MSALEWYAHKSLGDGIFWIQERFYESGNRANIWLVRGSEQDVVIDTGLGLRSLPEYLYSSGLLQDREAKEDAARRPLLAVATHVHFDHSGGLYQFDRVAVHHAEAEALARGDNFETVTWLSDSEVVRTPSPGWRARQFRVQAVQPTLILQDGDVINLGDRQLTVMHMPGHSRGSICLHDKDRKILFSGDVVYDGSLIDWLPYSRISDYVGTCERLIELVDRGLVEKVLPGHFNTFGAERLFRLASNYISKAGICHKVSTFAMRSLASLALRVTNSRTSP

Target	NP40-soluble protein abundance (concentration: 0.1mM)	NP40-soluble protein abundance (concentration: 0.5mM)	NP40-soluble protein abundance (concentration: 1mM)	NP40-soluble protein abundance (concentration: 2mM)	NP40-soluble protein abundance (concentration: 4mM)	NP40-soluble protein abundance (concentration: 6mM)	NP40-soluble protein abundance (concentration: 8mM)	NP40-soluble protein abundance (concentration: 10mM)
UniProt Q04656|Q04656-2|Q04656-3|Q04656-5	1.01 ± 0.13	1.01 ± 0.059	0.971 ± 0.096	1.01 ± 0.079	0.951 ± 0.052	1.02 ± 0.015	0.972 ± 0.11	0.924 ± 0.087
EDC4 (UniProt Q6P2E9)	0.984 ± 0.029	1 ± 0.037	1.01 ± 0.045	1.01 ± 0.029	1.01 ± 0.039	1.02 ± 0.032	1.02 ± 0.057	1.04 ± 0.046
UniProt Q8WXA9-2	1.02 ± 0.067	1.11 ± 0.044	1.14 ± 0.077	1.12 ± 0.082	1.15 ± 0.067	1.11 ± 0.07	1.18 ± 0.035	1.18 ± 0.1
PPP2R5A (UniProt Q15172)	1.04 ± 0.063	0.993 ± 0.046	0.939 ± 0.011	0.9 ± 0.033	0.877 ± 0.048	0.864 ± 0.04	0.862 ± 0.097	0.848 ± 0.055
UniProt Q8NCW5	0.907 ± 0.084	0.869 ± 0.041	0.991 ± 0.083	0.986 ± 0.055	0.967 ± 0.085	0.932 ± 0.08	0.895 ± 0.11	0.969 ± 0.1
UniProt Q8IW45|Q8IW45-2	1.01 ± 0.071	0.978 ± 0.074	0.985 ± 0.038	0.945 ± 0.021	0.969 ± 0.013	0.915 ± 0.045	0.954 ± 0.077	0.91 ± 0.035
PDCD6IP (UniProt Q8WUM4)	0.945 ± 0.046	0.957 ± 0.053	0.943 ± 0.061	0.889 ± 0.075	0.873 ± 0.084	0.895 ± 0.064	0.904 ± 0.053	0.883 ± 0.07
UniProt Q13427|E9PG73	0.978 ± 0.092	1.11 ± 0.12	1.18 ± 0.13	1.16 ± 0.098	1.09 ± 0.13	1.12 ± 0.12	1.21 ± 0.18	1.2 ± 0.2
ANKRD11 (UniProt Q6UB99)	1.01 ± 0.024	1.01 ± 0.092	1.1 ± 0.027	1.1 ± 0.06	1.1 ± 0.041	1.08 ± 0.042	1.18 ± 0.073	1.17 ± 0.073
DHX9 (UniProt Q08211)	1.03 ± 0.088	1.13 ± 0.16	1.06 ± 0.17	1.2 ± 0.26	1.32 ± 0.28	1.49 ± 0.37	1.52 ± 0.3	1.64 ± 0.33
UniProt Q16630|Q16630-2	1.16 ± 0.012	1.64 ± 0.098	1.95 ± 0.22	2.23 ± 0.3	2.49 ± 0.41	2.58 ± 0.45	2.71 ± 0.58	2.75 ± 0.56
MBLAC2 (UniProt Q68D91)	1.09 ± 0.12	1.03 ± 0.1	1 ± 0.11	1.02 ± 0.13	1.01 ± 0.11	0.941 ± 0.13	0.952 ± 0.097	0.929 ± 0.14
ALDH16A1 (UniProt Q8IZ83)	1.11 ± 0.033	1.1 ± 0.076	1.13 ± 0.13	1.15 ± 0.12	1.16 ± 0.17	1.15 ± 0.15	1.16 ± 0.16	1.11 ± 0.15
UniProt Q8IXB1|Q8IXB1-2	1.17 ± 0.21	1.06 ± 0.11	1.08 ± 0.1	1.17 ± 0.15	1.1 ± 0.11	1.11 ± 0.16	1.1 ± 0.11	1.06 ± 0.084
UniProt Q13303-2	1.05 ± 0.045	1.06 ± 0.11	0.954 ± 0.086	1 ± 0.14	0.984 ± 0.11	0.973 ± 0.14	0.898 ± 0.024	0.904 ± 0.043
UniProt Q5K651|C9JKF1	1.04 ± 0.017	1.07 ± 0.021	0.998 ± 0.025	1.01 ± 0.062	0.968 ± 0.083	0.959 ± 0.047	0.985 ± 0.045	0.949 ± 0.088
MDC1 (UniProt Q14676)	1.1 ± 0.024	1.14 ± 0.042	1.23 ± 0.053	1.41 ± 0.11	1.66 ± 0.17	1.77 ± 0.21	1.86 ± 0.29	1.92 ± 0.36
RABGGTA (UniProt Q92696)	1.04 ± 0.026	1.04 ± 0.075	0.896 ± 0.022	0.916 ± 0.068	0.91 ± 0.037	0.889 ± 0.032	0.847 ± 0.037	0.849 ± 0.07
EIF3A (UniProt Q14152)	1.05 ± 0.031	1.08 ± 0.018	1.09 ± 0.062	1.18 ± 0.12	1.38 ± 0.23	1.53 ± 0.28	1.74 ± 0.34	1.94 ± 0.38
HNRNPA1L2 (UniProt Q32P51)	1.34 ± 0.52	1.32 ± 0.58	1.8 ± 0.79	1.49 ± 0.44	1.47 ± 0.51	1.67 ± 0.65	1.92 ± 0.8	1.58 ± 0.35
UniProt Q13642-1|Q13642-4|Q13642-5	1.07 ± 0.16	1.09 ± 0.17	0.946 ± 0.13	0.921 ± 0.14	0.932 ± 0.12	0.911 ± 0.12	0.952 ± 0.093	0.915 ± 0.15
UniProt Q02880|Q02880-2	1.08 ± 0.06	1.09 ± 0.065	1.21 ± 0.06	1.37 ± 0.11	1.68 ± 0.17	1.85 ± 0.27	1.99 ± 0.26	2.08 ± 0.34
UniProt Q5SRE5|Q5SRE5-2	1.17 ± 0.11	1.13 ± 0.051	1.03 ± 0.13	1.01 ± 0.13	1.13 ± 0.024	1.11 ± 0.088	1.03 ± 0.029	1.08 ± 0.046
UniProt Q12872|Q12872-2	0.979 ± 0.031	1.04 ± 0.027	1.17 ± 0.014	1.24 ± 0.024	1.42 ± 0.016	1.52 ± 0.068	1.7 ± 0.13	1.78 ± 0.13
UniProt Q8N5G2	1.07 ± 0.1	1.03 ± 0.089	1.12 ± 0.15	1.3 ± 0.057	1.26 ± 0.24	1.16 ± 0.17	1.24 ± 0.21	1.43 ± 0.25
UniProt Q49A26|Q49A26-3|Q49A26-4	1.044 ± 0.0023	1.06 ± 0.036	1.15 ± 0.03	1.27 ± 0.028	1.52 ± 0.16	1.72 ± 0.026	1.97 ± 0.078	2.27 ± 0.094
UniProt Q14103-3|D6RF44|Q14103-4	0.913 ± 0.097	0.946 ± 0.094	0.943 ± 0.085	0.894 ± 0.1	0.903 ± 0.1	0.915 ± 0.084	0.947 ± 0.11	0.929 ± 0.11
UniProt Q8IZ81|D6RBS5	1.12 ± 0.15	1.15 ± 0.2	0.932 ± 0.066	0.934 ± 0.069	0.944 ± 0.063	0.877 ± 0.048	0.958 ± 0.13	0.802 ± 0.051
UniProt Q13325|Q13325-2	1.06 ± 0.044	1.05 ± 0.061	0.989 ± 0.057	0.978 ± 0.05	0.952 ± 0.086	0.927 ± 0.049	0.906 ± 0.077	0.888 ± 0.13
YRDC (UniProt Q86U90)	0.989 ± 0.041	0.952 ± 0.022	0.949 ± 0.027	0.943 ± 0.015	0.946 ± 0.041	0.899 ± 0.026	0.871 ± 0.07	0.916 ± 0.055
